The record followed here is PubChem BioAssay (NCATS).

The nature of experiment [1]: Cytotoxicity counterscreen for inhibitors of SARS-CoV-2 cell entry (AID 1645845). Further: nearly all actives have a fitted effect of over 50% in size. The procedure, abridged:
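48 h compound treatment (after 1 h preincubation), HEK293-ACE2 cells, 37 C/5% CO2; ATP luminescence endpoint; normalized to cell wells and media blanks.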
On the technique in general: Counterscreens check selectivity or assay interference.

A short description of experiment [2]: Primary qHTS to identify inhibitors of SARS-CoV-2 cell entry (AID 1645846). Further: nearly all actives have a fitted effect of over 45% in size. Further: potency means the concentration at half of the fitted maximal effect. Particulars: activity change, negative = inhibition: at 57.1 µM (top of the series) unless noted. In outline:
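Data are normalized to wells receiving SARS-CoV-2-S pseudoparticles and those given bald particles. Entry signal was luciferase luminescence in stable hACE2 Expi293F cells, 48 hr post-infection, after 1 hr compound pretreatment.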
For orientation: Quantitative high-throughput screening tests each substance at several concentrations.

Several values for one entry are separate records, joined by “and”; a condition that tells them apart may be missing. Identical values can stand only once. Inconclusive results are not listed. Activity calls are given as the source filed them. The call rests on the fitted dose curve. Starred links: 1 amine or outer side, 2 acyl side, 3 side chain; linkers in the order of their positions; H or OH if unused. Positions of bridges follow the written chain, without caps; N, C: chain ends. Non-standard residues stand in square brackets, D forms with d. Residues, ends and D or L forms follow the SMILES beside them. ξ: configuration not given here. *: point of attachment. ΔAla(3-NHCONH2) = NC(=O)NC=C(N)C(=O)O; X1 = NC1=NCCC(C(N[*:1])C(=O)[*:2])N1; ξβ3hOrn = NCCCC(N)CC(=O)*; Dap = NC[CH](N)C(=O)O

In the case of `Cn1ccc2cc3c(cc21)CCN3C(=O)Nc1cccnc1`, in experiment [1], the Potency result was “inactive”. Also, the activity change, negative = inhibition in experiment [2] was -18.3%.

As for `COc1ccccc1OCC(O)CN1CCN(CC(=O)Nc2c(C)cccc2C)CC1` (configuration not stated), in experiment [1], the Potency result was “inactive”. Also, in experiment [2], the activity change, negative = inhibition is 4.5% and -8.51%.

In the case of `NCCC(O)(P(=O)(O)O)P(=O)(O)O`, the Potency entry in experiment [1] and in experiment [2] was “inactive” each time.

`CCCCN1C[C@H](O)[C@@H](O)[C@H](O)[C@H]1CO`: the Potency entry in experiment [1] was “inactive”. For the same molecule, in experiment [2], the activity change, negative = inhibition was -1.04%.

With `Nc1nc2c(ncn2COCCO)c(=O)[nH]1`, the Potency entry in experiment [1] and in experiment [2] was “inactive” each time.

For the molecule `CC(=O)SC[C@@H](C)C(=O)N1CCC[C@H]1C(=O)N[C@@H](Cc1ccccc1)C(=O)O`, the Potency result in experiment [1] was “inactive”. In addition, the activity change, negative = inhibition in experiment [2] is -7.21%.

As to `NS(=O)(=O)c1cc2c(cc1C(F)(F)F)NCNS2(=O)=O`, the Potency entry in experiment [1] and in experiment [2] was “inactive” in each case.

Regarding `O=c1[nH]cc(F)c(=O)[nH]1`, the Potency result in experiment [1] was “inactive”. Besides, the Potency in experiment [2] is 11.2 µM (active) and 14.1 µM (active).

`Oc1cn2c(n1)Nc1ccc(Cl)c(Cl)c1C2`: the Potency entry in experiment [1] and in experiment [2] was “inactive” throughout.

Turning to `O=P(O)(O)C(O)(Cc1cccnc1)P(=O)(O)O`, in experiment [1], the Potency result is “inactive”. Also, the activity change, negative = inhibition in experiment [2] is 4.27% and -14.8%.

In the case of `NCCCC(N)CC(=O)NCC1NC(=O)C(CO)NC(=O)C(N)CNC(=O)C(C2CCN=C(N)N2)NC(=O)C(=CNC(N)=O)NC1=O` (stereo not drawn) (H-[Dap]S[Dap](ξβ3hOrn)[ΔAla(3-NHCONH2)][X1]; lactam 1-C; configuration not given here), in experiment [1], the outcome was “inactive [at 0.702 µM]”. The activity change, negative = inhibition in experiment [2] was found to be 3.17% [at 0.702 µM].

As to `CNCCc1ccccn1`, the Potency result in experiment [1] and in experiment [2] was “inactive” in each case.

Consider `CC(=O)OCC(CCn1cnc2cnc(N)nc21)COC(C)=O`, for which the Potency entry in experiment [1] is “inactive”. Besides, in experiment [2], the activity change, negative = inhibition was -14.3% and -5.75%.

Take `CC(=O)N[C@@H](CS)C(=O)O`: the Potency result in experiment [1] and in experiment [2] was “inactive” each time.

`CCC[C@H](N[C@@H](C)C(=O)N1[C@H](C(=O)O)C[C@@H]2CCCC[C@@H]21)C(=O)OCC`: the Potency result in experiment [1] and in experiment [2] was “inactive” throughout.

With `Cc1ccc(S(=O)(=O)NC(=O)NN2CC3CCCC3C2)cc1` (configuration not stated), the Potency entry in experiment [1] and in experiment [2] was “inactive” throughout.
